Results as given in ChEMBL document CHEMBL3988442, “University of Dundee, Small-Polar-MMV Screening Library” (2021).
Values joined by “and” are separate entries in the source; they are usually repeats but may differ in a detail not shown here. Equal values may be shown once. For part of these data: Measured potencies and affinities stand elsewhere.

Columns and labels:
Set-up in all cases: scale not given: direction of the effect not stated beside the values
[1] = target: Protein translocase subunit SecA (Escherichia coli (strain K12)) (UniProt P10408); assay: Assay to Identify E. coli SecA ATPase Inhibitors; format: functional; settings: 30 µM
[2] = target: T1, Ubiquitin-activating enzyme e1, putative (Leishmania donovani (strain BPK282A1)) (UniProt E9BSI1); assay: Leishmania donovani Ubiquitin Activating Enzyme (LdE1); format: functional; settings: 30 µM
T1 sequence (whole entry): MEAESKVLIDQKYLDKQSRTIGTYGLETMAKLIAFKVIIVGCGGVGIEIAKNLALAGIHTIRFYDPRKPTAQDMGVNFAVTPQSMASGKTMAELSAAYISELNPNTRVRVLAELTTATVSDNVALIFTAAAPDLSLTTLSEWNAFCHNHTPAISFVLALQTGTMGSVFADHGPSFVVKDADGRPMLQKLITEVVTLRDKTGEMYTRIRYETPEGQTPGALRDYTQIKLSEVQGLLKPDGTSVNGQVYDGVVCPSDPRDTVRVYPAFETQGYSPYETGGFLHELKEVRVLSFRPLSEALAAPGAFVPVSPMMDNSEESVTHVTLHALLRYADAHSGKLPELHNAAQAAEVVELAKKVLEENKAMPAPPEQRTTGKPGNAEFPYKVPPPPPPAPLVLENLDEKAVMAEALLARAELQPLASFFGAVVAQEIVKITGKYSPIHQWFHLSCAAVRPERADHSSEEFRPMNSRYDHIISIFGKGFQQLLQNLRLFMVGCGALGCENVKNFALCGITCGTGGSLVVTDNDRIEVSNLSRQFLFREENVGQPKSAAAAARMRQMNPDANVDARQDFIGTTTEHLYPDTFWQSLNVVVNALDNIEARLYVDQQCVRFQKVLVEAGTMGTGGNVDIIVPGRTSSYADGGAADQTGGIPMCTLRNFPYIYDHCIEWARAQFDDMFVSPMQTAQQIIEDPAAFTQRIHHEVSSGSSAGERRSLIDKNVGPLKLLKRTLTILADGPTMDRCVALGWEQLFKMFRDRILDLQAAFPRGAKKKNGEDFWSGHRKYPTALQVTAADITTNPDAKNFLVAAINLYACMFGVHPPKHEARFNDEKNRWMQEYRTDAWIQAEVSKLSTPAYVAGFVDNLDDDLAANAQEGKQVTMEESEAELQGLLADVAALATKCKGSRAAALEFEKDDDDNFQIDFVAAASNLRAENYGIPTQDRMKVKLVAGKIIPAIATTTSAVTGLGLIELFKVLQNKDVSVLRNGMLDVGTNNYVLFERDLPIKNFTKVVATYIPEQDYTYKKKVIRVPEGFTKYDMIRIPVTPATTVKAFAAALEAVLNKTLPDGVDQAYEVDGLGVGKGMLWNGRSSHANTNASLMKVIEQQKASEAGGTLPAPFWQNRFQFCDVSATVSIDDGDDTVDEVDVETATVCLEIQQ

[3] = target: AMP-activated protein kinase, AMPK (Homo sapiens) (UniProt P54646+O43741+P54619+Q9UGJ0+Q9Y478+Q13131+Q9UGI9); assay: AMP-dependent Kinase enzyme assay. An in vitro enzyme assay that detects ADP turnover that is directly proportional to AMPK activity. This uses naive AMPK that is activated during the assay with MK-8722; format: functional; settings: 30 µM
[4] = target: Sialic acid-binding Ig-like lectin 9 (Homo sapiens) (UniProt Q9Y336); assay: Hs-Siglec9 ALPHAscreen SOP 20170721; settings: 10 µM
Trypanosoma cruzi = assay: Trypanosoma cruzi phosphomannomutase and mannose-1-phosphate guanylyltransferase assay; format: functional; settings: 10 µM
[5] = target: T2, Arginase-2, mitochondrial (Homo sapiens) (UniProt P78540); assay: in vitro enzyme assay to detect the production of urea directly proportional to the activity of Arginase II; format: functional; settings: 33.3 µM; also: in the data most compounds retested in dose-response had high values
T2 sequence (whole entry): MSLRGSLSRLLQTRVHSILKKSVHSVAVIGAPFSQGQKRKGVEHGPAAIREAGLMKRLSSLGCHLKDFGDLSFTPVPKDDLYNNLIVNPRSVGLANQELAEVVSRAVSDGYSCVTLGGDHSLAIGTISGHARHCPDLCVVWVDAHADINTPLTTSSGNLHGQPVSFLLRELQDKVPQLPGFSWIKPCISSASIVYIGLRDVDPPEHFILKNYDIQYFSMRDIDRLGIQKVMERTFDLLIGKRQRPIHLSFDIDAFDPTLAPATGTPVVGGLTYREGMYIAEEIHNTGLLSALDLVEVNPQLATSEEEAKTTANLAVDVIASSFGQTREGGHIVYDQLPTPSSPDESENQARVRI

[6] = target: T3, Proteasome subunit beta (Trypanosoma cruzi) (UniProt O96673); assay: Trypanosoma cruzi proteasome chymotrypsin-like activity (TcProtChymo) assay.; also: in the data most compounds retested in dose-response had high values; format: functional; settings: 9.37 µM
T3 sequence (whole entry): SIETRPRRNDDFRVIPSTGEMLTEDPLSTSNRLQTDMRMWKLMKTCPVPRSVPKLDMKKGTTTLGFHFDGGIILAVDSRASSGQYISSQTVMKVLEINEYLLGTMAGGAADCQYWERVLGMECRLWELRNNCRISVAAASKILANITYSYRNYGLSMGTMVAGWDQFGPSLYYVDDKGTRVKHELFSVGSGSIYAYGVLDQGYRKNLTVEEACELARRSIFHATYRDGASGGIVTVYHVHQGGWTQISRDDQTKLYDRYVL

Homo sapiens = species on record: Homo sapiens; assay: To identify inhibition of the IFN signalling (Jak-Stat) pathway via expression of an eGFP reporter gene under the control of an IFN-stimulated response element (ISRE) containing MxA promoter.; format: functional; settings: 30 µM
[7] = target: T4, Tyrosyl-tRNA synthetase, putative (Trypanosoma cruzi (strain CL Brener)) (UniProt Q4DSP6); assay: Trypanosoma cruzi tyrosyl tRNA synthetase (TcYRS) _High Tyrosine SOP; format: functional; settings: 30 µM; also: in the data most compounds retested in dose-response had high values
T4 sequence (whole entry): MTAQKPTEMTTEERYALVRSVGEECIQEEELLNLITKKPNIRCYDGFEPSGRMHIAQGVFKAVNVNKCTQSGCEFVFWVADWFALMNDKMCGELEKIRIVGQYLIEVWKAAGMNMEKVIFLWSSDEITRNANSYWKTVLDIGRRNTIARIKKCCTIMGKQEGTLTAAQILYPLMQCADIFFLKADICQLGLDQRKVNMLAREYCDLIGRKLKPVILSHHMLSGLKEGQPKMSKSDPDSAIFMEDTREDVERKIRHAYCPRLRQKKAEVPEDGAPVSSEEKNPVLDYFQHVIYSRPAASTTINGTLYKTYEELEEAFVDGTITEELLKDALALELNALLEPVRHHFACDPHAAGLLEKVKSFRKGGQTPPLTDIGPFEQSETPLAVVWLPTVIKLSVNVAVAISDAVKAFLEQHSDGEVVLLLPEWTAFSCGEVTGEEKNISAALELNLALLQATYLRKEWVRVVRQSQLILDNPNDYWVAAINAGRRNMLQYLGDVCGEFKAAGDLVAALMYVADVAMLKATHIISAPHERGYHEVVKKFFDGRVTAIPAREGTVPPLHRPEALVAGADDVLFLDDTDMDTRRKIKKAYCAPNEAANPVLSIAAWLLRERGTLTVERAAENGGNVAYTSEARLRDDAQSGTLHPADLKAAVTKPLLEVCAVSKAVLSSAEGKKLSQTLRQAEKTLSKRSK

[8] = target: T4, Tyrosyl-tRNA synthetase, putative (Trypanosoma cruzi (strain CL Brener)); assay: Trypanosoma cruzi tyrosyl tRNA synthetase (TcYRS) SOP; format: functional; settings: 30 µM
[9] = target: Chromo domain-containing protein 1 (Saccharomyces cerevisiae (strain ATCC 204508 / S288c) (Baker's yeast)) (UniProt P32657); assay: ScCHD-1 Enzyme Inhibition Assay; format: functional; settings: 30 µM; also: in the data most compounds retested in dose-response had high values
N/A = assay: Trypanosoma cruzi proteasome luciferase counter-screen; format: functional; settings: 9.37 µM

Sialic acid-binding Ig-like lectin 9 (Homo sapiens), sequence (Q9Y336 whole entry): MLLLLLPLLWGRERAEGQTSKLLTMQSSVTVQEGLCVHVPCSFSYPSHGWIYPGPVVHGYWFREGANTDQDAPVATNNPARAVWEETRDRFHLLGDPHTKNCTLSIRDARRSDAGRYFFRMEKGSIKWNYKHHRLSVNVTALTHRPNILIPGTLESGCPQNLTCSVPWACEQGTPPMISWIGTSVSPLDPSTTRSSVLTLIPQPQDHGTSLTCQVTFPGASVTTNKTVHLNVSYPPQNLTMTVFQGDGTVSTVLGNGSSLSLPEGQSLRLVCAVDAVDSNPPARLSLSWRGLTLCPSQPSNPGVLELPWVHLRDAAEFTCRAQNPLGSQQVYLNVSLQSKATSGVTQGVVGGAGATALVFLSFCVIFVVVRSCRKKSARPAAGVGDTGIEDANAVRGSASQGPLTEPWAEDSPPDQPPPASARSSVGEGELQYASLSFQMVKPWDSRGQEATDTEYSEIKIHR
Chromo domain-containing protein 1 (Saccharomyces cerevisiae (strain ATCC 204508 / S288c) (Baker's yeast)), sequence (P32657 whole entry, the tested form may be a part): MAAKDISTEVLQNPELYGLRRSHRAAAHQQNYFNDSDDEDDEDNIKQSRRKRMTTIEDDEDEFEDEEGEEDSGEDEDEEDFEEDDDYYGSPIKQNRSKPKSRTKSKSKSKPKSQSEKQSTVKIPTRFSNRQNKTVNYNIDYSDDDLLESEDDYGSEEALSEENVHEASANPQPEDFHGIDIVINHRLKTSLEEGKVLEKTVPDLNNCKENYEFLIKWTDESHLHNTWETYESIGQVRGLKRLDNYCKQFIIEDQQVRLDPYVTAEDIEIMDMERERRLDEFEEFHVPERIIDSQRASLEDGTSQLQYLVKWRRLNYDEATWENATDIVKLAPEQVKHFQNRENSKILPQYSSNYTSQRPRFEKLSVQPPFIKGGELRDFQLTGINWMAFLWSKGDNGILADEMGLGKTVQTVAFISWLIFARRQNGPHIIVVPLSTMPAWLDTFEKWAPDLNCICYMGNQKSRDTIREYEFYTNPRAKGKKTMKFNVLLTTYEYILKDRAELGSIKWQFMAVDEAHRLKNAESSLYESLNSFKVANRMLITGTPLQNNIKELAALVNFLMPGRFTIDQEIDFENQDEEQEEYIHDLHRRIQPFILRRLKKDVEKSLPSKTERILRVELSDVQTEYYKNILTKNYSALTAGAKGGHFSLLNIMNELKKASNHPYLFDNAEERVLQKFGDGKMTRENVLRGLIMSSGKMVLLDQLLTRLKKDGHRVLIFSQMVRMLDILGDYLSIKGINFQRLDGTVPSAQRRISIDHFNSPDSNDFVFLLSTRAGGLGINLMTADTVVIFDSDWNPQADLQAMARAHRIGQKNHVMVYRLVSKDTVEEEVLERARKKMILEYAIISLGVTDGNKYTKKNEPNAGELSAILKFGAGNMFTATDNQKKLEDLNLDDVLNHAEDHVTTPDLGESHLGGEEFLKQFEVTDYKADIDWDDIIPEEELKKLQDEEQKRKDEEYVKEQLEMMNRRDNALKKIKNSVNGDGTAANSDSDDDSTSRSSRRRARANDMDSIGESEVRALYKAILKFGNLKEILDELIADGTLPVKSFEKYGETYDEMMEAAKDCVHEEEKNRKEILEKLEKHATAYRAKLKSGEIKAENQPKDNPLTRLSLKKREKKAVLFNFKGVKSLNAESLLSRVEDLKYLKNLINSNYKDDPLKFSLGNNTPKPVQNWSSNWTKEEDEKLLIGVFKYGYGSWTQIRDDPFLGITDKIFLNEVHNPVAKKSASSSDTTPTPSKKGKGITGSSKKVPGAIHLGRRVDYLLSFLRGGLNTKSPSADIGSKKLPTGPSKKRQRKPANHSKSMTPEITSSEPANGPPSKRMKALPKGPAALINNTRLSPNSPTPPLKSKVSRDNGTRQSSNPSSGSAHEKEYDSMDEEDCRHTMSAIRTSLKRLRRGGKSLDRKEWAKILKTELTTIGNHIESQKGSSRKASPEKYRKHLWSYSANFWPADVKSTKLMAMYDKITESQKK
Protein translocase subunit SecA (Escherichia coli (strain K12)), sequence (P10408 whole entry): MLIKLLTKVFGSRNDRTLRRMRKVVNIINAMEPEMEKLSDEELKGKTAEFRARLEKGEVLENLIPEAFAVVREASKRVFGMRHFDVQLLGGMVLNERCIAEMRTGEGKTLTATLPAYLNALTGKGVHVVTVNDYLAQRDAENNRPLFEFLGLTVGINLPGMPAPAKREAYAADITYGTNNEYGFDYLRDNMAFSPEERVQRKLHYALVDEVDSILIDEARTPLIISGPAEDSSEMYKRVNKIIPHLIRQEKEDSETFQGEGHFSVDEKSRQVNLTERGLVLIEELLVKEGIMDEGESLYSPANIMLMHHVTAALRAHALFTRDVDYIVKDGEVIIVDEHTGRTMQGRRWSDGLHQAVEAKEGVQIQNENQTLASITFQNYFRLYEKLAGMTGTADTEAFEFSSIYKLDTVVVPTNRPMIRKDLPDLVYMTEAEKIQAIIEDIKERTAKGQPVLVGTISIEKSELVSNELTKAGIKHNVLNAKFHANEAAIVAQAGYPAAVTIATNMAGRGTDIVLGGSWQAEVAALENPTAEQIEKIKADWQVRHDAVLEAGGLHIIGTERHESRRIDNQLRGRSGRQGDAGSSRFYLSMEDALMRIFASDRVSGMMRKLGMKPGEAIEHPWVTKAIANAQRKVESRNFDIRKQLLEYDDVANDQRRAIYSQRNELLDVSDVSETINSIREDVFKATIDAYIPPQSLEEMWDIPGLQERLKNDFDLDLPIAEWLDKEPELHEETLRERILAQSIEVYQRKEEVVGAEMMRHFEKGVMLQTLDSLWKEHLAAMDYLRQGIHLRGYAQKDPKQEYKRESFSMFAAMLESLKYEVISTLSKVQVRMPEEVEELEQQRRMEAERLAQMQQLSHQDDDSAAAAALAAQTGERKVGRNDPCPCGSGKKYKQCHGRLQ

| SMILES | Percent Effect [1] [%] | Percent Effect [2] [%] | Percent Effect [3] [%] | Percent Effect [4] [%] | Percent Effect (Trypanosoma cruzi) [%] | Percent Effect [5] [%] | Percent Effect [6] [%] | Percent Effect (Homo sapiens) [%] | Percent Effect [7] [%] | Percent Effect [8] [%] | Percent Effect [9] [%] | Percent Effect (N/A) |
| --- | --- | --- | --- | --- | --- | --- | --- | --- | --- | --- | --- | --- |
| CCOCC(O)CN1CCN(C(=O)CC(C)(C)C)CC1 (configuration not stated) | -3.75 | -2.7 | -10.6 | 5.4 | -1.98 | 0.401 | -7.75 | 0.227 | 2.46 | 3.7 | 1.7 | – |
| CC(C(=O)NCc1ccnc(Oc2ccc(F)cc2)c1)n1cncn1 (configuration not stated) | -3.42 | -54 | -1.15 | 7.66 | 3.86 | 4.29 | 9.31 | 0.85 | 4.76 | 14.6 | -1.39 | – |
| c1cnnc(N2CCCC2CNCc2nc3ccccc3o2)c1 (configuration not stated) | -0.208 | 2.74 | -3.71 | 10.3 | 0 | -3.19 | 21 | -2.37 | 15.6 | 25.9 | -2.93 | – |
| CNS(=O)(=O)Cc1ccc(CNC(=O)Nc2cccnc2)cc1 | -1.42 | 30.4 | -9.66 | -12.1 | 4.25 | -6.08 | 14.2 | 11.1 | 6.4 | 16.5 | -12.7 | – |
| O=C(c1cc[nH]n1)N1CCC(Nc2cccnn2)CC1 | -5.6 | 7.79 | 1.01 | -11.8 | 8.52 | -2.74 | 9.62 | 5.31 | 6.67 | 11.8 | -18.4 | – |
| O=C(C1=CCCC1)N1C[C@@H]2COC[C@]2(COc2cccnc2)C1 | -2.49 | 2.7 | 7.33 | 5.37 | -1.27 | 5.41 | – | 0.513 | 0 | -2.56 | 4.29 | 7.45% and 8.06% |
| Cc1ccc(-c2cc(CNC(=O)N3CCC(CO)CC3)on2)cc1 | -2.94 | 21.6 | 1.9 | -3.05 | -4.74 | -0.185 | 14.9 | 14 | 6.93 | 13.4 | -4.09 | – |
| O=C(CN1CC(n2cccn2)C1)NCCc1c[nH]c2ccccc12 | -3.91 | -2.7 | 143 | 3.66 | 2.69 | -0.924 | -4.13 | 10.4 | 0.99 | 11 | 7.61 | – |
| CC(C)n1ncc2c1NC(=O)CSC2C(C)(C)C (configuration not stated) | -4 | 17.3 | -3.06 | 7.25 | 3.14 | -3.7 | 8.69 | 8.09 | 5.29 | 12.8 | -8.28 | – |
| Cc1occc1C(=O)N1CCC2(CC1)C(c1cnn(C)c1)CC(=O)N2C (configuration not stated) | -5.4 | 13.5 | 6.87 | -12.9 | -4.59 | 1.59 | – | 15.9 | -11.9 | 7.69 | -4.17 | 11.5% and 13.8% |
| O=C(NCc1csc(Br)c1)c1ccc(=O)[nH]n1 | -0.0216 | 6.33 | 0.358 | -1.84 | -3.18 | 4.95 | 6.86 | 13.1 | 4.17 | -10.1 | -8.89 | – |
| Fc1cc(CNCc2ccc3c(c2)CCO3)ccc1N1CCOCC1 | -0.571 | -8.11 | -9.24 | -2.02 | 0 | -2.86 | 6.38 | 2.17 | -2.65 | 0 | -3.66 | – |
